This note sets out measurements from PubChem BioAssay.

Unmarked numbers belong to inactive results. No rule for the calls is given here. Where a SMILES comes first, the peptide text is derived from it. The star is where a group is joined. Boc = CC(C)(C)OC(=O)*

The test deals with Pantothenate synthetase (Mycobacterium tuberculosis (strain ATCC 25618 / H37Rv)) (UniProt P9WIL5). Description: Coupled enzyme confirmation of inhibitors against recombinant Mtb PanC (AID 375).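 Also: 0% = full reaction with vehicle and 100% = no enzyme background.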 Conditions: coupled enzyme assay; at 10 µM, hits give high values.
Pantothenate synthetase (Mycobacterium tuberculosis (strain ATCC 25618 / H37Rv)), sequence (P9WIL5 whole entry, looked up): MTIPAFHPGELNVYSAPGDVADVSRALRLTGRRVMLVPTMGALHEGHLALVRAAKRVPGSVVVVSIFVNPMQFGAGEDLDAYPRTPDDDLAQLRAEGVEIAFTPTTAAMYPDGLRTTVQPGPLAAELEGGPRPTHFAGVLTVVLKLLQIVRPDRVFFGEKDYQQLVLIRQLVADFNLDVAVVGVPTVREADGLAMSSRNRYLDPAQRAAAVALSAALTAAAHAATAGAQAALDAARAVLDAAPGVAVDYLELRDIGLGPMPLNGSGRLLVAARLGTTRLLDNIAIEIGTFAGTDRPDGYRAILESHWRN
As to `CCCCN(C)CCCNC(=O)CC1Oc2ccccc2NC1=O` (centres undefined), the inhibition is 6%.

Turning to `CSCCC(NC(=O)OC(C)(C)C)C(=O)NC(CC(C)C)C(N)=O` (stereo not drawn) (Boc-Met-Leu-NH2; configuration not given here), the inhibition was 0%.

Regarding `Cc1ccc(S(=O)(=O)N2CCCC2C(=O)n2nc(C)cc2C)cc1` (centres undefined), the inhibition was 0%.

As to `Cc1cnn(Cc2ccccc2)c1N`, the inhibition was 3%.
